The supplement of paper PMC9694430

Key:
Experiment in all cases: thermal shift delta Tm vs DMSO control; higher = stronger stabilization (binding)
Details in all cases: 12.5 µM; protein concentration 2 µM
[1] = system: LOC_OS02G45750-cb003
Procedure, shortened: (§1)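 Rice kinase domain constructs, made in E. coli and purified, were placed in 96-well plates at 2 μM in 19.5 μl of 100 mM potassium phosphate pH 7.5, 150 mM NaCl, 10% glycerol and 5 × SYPRO Orange, with compound in DMSO. A temperature ramp from 25°C to 95°C at 0.05°C/s was used for differential scanning fluorimetry. The melting temperature shift is a triplicate mean compared with DMSO-only protein, derived from Boltzmann fits.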

[2] = system: LOC_OS02G54510-cb004
Procedure, shortened: as §1

[3] = system: LOC_OS03G04050-cb001
Procedure, shortened: as §1

[4] = system: LOC_OS03G12390-cb001
Procedure, shortened: as §1

[5] = system: LOC_OS03G27990-cb004
Procedure, shortened: as §1

[6] = system: LOC_OS03G50450-cb001
Procedure, shortened: as §1

[7] = system: LOC_OS03G50810-cb003
Procedure, shortened: as §1

[8] = system: LOC_OS04G35114-cb001
Procedure, shortened: as §1

[9] = system: T1, LOC_OS04G38480-cb003
T1 sequence (whole entry): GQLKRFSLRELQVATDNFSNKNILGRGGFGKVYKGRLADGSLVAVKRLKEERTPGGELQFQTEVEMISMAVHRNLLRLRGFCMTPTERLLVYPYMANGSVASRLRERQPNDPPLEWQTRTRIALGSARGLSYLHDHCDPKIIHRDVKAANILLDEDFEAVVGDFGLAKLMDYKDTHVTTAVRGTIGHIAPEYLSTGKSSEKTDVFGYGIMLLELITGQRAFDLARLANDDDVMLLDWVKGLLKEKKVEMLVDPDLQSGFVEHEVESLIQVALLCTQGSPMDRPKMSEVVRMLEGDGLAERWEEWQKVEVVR
Procedure, shortened: as §1

[10] = system: T2, LOC_OS04G41100-cb001
T2 sequence (whole entry): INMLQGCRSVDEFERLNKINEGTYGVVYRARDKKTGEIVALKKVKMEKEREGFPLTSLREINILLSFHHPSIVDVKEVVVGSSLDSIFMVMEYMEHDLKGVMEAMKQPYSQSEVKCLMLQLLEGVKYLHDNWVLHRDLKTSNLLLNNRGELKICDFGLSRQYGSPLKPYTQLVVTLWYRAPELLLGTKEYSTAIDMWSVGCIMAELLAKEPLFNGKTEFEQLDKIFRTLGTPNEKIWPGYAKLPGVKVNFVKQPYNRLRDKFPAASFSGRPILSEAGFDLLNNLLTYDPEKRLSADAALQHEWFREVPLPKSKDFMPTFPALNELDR
Procedure, shortened: as §1

[11] = system: LOC_OS04G57630-cb004
Procedure, shortened: as §1

[12] = system: LOC_OS05G07850-cb002
Procedure, shortened: as §1

[13] = system: LOC_OS05G16824-cb004
Procedure, shortened: as §1

[14] = system: LOC_OS05G28520-cb001
Procedure, shortened: as §1

[15] = system: LOC_OS05G30820-cb001
Procedure, shortened: as §1

[16] = system: LOC_OS05G43570-cb004
Procedure, shortened: as §1

[17] = system: LOC_OS06G16330-cb003
Chain of LOC_OS06G16330-cb003 (as listed by the source): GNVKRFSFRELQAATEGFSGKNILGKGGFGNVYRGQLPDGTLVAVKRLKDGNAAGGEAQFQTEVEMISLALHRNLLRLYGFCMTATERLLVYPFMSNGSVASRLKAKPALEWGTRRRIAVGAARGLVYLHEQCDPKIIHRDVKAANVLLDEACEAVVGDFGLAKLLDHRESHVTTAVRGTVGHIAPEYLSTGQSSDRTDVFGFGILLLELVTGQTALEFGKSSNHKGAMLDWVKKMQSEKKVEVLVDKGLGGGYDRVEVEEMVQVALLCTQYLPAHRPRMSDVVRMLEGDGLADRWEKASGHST
Procedure, shortened: as §1

[18] = system: T3, LOC_OS06G22820-cb001
T3 sequence (whole entry): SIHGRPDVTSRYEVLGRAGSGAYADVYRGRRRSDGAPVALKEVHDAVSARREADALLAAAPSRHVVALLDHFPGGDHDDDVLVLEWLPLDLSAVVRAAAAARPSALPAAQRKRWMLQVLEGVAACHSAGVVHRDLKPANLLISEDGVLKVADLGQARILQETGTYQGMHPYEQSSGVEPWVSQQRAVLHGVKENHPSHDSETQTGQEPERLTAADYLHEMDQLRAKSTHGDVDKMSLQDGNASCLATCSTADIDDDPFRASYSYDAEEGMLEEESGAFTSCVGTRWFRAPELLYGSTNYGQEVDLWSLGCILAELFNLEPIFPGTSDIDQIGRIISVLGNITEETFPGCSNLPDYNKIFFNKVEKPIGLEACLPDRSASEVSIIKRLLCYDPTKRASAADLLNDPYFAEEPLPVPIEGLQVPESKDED
Procedure, shortened: as §1

[19] = system: LOC_OS07G06570-cb004
Procedure, shortened: as §1

[20] = system: LOC_OS07G07230-cb001
Procedure, shortened: as §1
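Note: purified Escherichia coli-expressed rice kinase domain construct.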

Row | Structure (SMILES) | thermal shift delta Tm [1] [°C] | thermal shift delta Tm [2] [°C] | thermal shift delta Tm [3] [°C] | thermal shift delta Tm [4] [°C] | thermal shift delta Tm [5] [°C] | thermal shift delta Tm [6] [°C] | thermal shift delta Tm [7] [°C] | thermal shift delta Tm [8] [°C] | thermal shift delta Tm [9] [°C] | thermal shift delta Tm [10] [°C] | thermal shift delta Tm [11] [°C] | thermal shift delta Tm [12] [°C] | thermal shift delta Tm [13] [°C] | thermal shift delta Tm [14] [°C] | thermal shift delta Tm [15] [°C] | thermal shift delta Tm [16] [°C] | thermal shift delta Tm [17] [°C] | thermal shift delta Tm [18] [°C] | thermal shift delta Tm [19] [°C] | thermal shift delta Tm [20] [°C]
1 | OCCn1cc(-c2cnc3nnn(Cc4ccc5ncccc5c4)c3n2)cn1 | 0.63 | 0.54 | 0.84 | -0.07 | 0.33 | 0.8 | 0.22 | 0.87 | -0.51 | 0.57 | -0.21 | 0.33 | -2.44 | 0.66 | 0.46 | 0.28 | -0.29 | 0.46 | 0.2 | 0.97
2 | CN1CCN(c2ccc(-c3ccncc3-c3cc(F)c(O)c(F)c3)cc2)CC1 | 0.61 | 0.42 | 0.42 | -0.07 | 0.3 | 0.59 | 0.5 | 1.01 | 1.07 | 0.43 | 0.24 | 3.75 | -0.65 | 0.95 | 0.41 | 0.25 | 1.09 | 0.54 | 0.48 | 0.18
3 | O=C(O[C@@H]1Cc2c(O)cc(O)cc2O[C@@H]1c1cc(O)c(O)c(O)c1)c1cc(O)c(O)c(O)c1 [(-)-Epigallocatechin Gallate] | -1.81 | -0.12 | 0.68 | -1.02 | 0.05 | -0.27 | -1.51 | -2.2 | 2.43 | 1.15 | 0.03 | -2.62 | -0.59 | 0.94 | 0.74 | 1.57 | 0.52 | 1.84 | -0.75 | 0.18
4 | COc1cc2nccc(Oc3ccc(NC(=O)Nc4cc(C)on4)c(Cl)c3)c2cc1OC [Tivozanib (AV-951)] | 2.56 | 3.55 | 0.02 | 1.3 | 0.02 | -0.03 | 2.67 | 3.47 | 4.03 | 0.72 | 3.28 | 9.77 | 2.86 | 2.41 | 0.62 | 0.21 | 10.8 | 0.55 | 0.52 | -0.04
5 | CN1CCN(c2ccc3nc(-c4c(N)c5c(F)cccc5[nH]c4=O)[nH]c3c2)CC1 [Dovitinib (TKI-258, CHIR-258)] | 13 | 0.96 | 0.58 | 2.88 | 4.19 | 2.43 | 4.84 | 7.2 | 1.57 | 0.95 | 1.24 | 6.74 | 12.6 | 1.08 | 0.71 | 0.77 | 3.64 | 0.56 | 1.13 | 0.36
6 | CC(C)Nc1cc(-c2c[nH]c(C(=O)N[C@H](CO)c3cccc(Cl)c3)c2)c(Cl)cn1 | 0.06 | 0.08 | 0.57 | 1.86 | 0.44 | 0.2 | 0.3 | 1.54 | 1.63 | 1.97 | -0.02 | 2.27 | -2.75 | 0.6 | 0.63 | 0.49 | 0.62 | 0.65 | 1.26 | -0.16
7 | Cc1cn(-c2cc(NC(=O)c3ccc(C)c(Nc4nccc(-c5cnccn5)n4)c3)cc(C(F)(F)F)c2)cn1 [Radotinib] | 0.73 | 1.99 | 0.36 | 0.26 | 0.23 | -0.11 | 0.14 | 0.13 | 1.4 | 0.41 | 0.16 | -1.11 | 0.06 | 0.56 | 0.41 | 0.62 | -0.09 | 0.69 | 1.06 | 0.23
8 | CN1CCN(c2ccc(Nc3cc(-c4cccc(-n5ccc6cc(C7CC7)cc(F)c6c5=O)c4CO)cn(C)c3=O)nc2)CC1 | 0.34 | -0.3 | 0.53 | -0.21 | 0.57 | 0.67 | 0.5 | 0.26 | 1.08 | 0.45 | 0.45 | 2.96 | 0.67 | 0.6 | 0.63 | 0.46 | 0.74 | 0.59 | 1.21 | 0.61
9 | C[C@@H](N)c1ccc(C(=O)Nc2ccnc3[nH]ccc23)cc1 | 1.52 | 0.39 | 0.7 | 0.27 | 0.76 | 0.85 | 0.77 | 1.23 | 2.01 | 0.85 | 0.16 | 3.37 | -0.56 | 0.67 | 0.3 | 0.84 | 2.93 | 0.59 | 0.72 | -0.1
10 | C=CC(=O)N1CCC[C@@H](n2nc(-c3ccc(Oc4ccccc4)cc3)c3c(N)ncnc32)C1 | 1.46 | 1.25 | 0.88 | 0.1 | 0.51 | 1.39 | 1.07 | 3.03 | 1.2 | 0.37 | 1 | 6.56 | 1.31 | -0.3 | 0.44 | 0.27 | 1.99 | 0.54 | 0.5 | 0.64
11 | CCN(CC)CCCC(C)Nc1ccnc2cc(Cl)ccc12 (stereo not given) [Chloroquine Phosphate] | 0.61 | 0.18 | 0.45 | 0 | 0.19 | 0.25 | 0.19 | 0.59 | 2.48 | 0.64 | 0.53 | 0.78 | -0.51 | 0.02 | 0.51 | 0.55 | -3.04 | 0.22 | 0.72 | 0.52
12 | C#Cc1cccc(Nc2ncnc3cc4c(cc23)OCCOCCOCCO4)c1 [Icotinib] | 3.3 | 0.13 | 0.58 | 1.26 | 0.45 | 0.72 | 1.31 | 4.38 | 3.08 | 0.38 | 1.01 | 8.46 | -0.7 | 0.87 | 0.31 | 0.43 | 3.06 | 0.81 | 1 | 0.07
13 | Nc1nc(Nc2ccc(S(N)(=O)=O)cc2)nn1C(=O)c1c(F)cccc1F | 9.34 | 2.82 | -0.19 | 9.07 | 3.59 | 0.97 | 3.42 | 4.58 | 2.97 | 2.3 | 1.19 | 12.5 | 8.94 | 0.98 | 1.95 | 0.82 | 8.67 | -0.12 | 1.81 | 0.21
